Pf Dd2 growth – inhibitors of Plasmodium falciparum Dd2 growth | P. falciparum Dd2 growth, SYBR Green, 72 h | Potency, µM (titrated, usually from 28.9 µM), actives largely listed as inhibitors | 120,000 compounds, 4.3% hits | AID 1347417; active means well fitted inhibition curve with a large enough effect; further: nearly all actives have a fitted effect of over 65% in size
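Readout: SYBR Green fluorescence, 485 nm excitation, 535 nm emission, after ~16 h lysis at 37C. Before that, Dd2-infected red cells (2.5% hematocrit) grew 72 h with compound, 29 uM top final concentration.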
Of the large screens only hits and unclear results are named; the others gave an inactive call. This excerpt belongs to a sample that is enriched for hits.

COc1ccc(CN2CC(OCc3cccnc3)CN(C(=O)c3ccccn3)CC2=O)cc1 (centres undefined)	none
CC(C)CCN1CC2(CCCN(C(=O)Cn3ccc(=O)[nH]c3=O)C2)CCC1=O (centres undefined)	none
CCNC(=O)NCC(=O)N1CCCCCNC(=O)CC1c1ccccc1 (centres undefined)	none
Cc1ccc(C2=Nc3ccccc3N(CC(=O)Nc3cccc(F)c3)C(=O)C2)cc1C	Pf Dd2 growth 8.9µM
COc1cccc(N2C(=O)NC(=NC3CCCCC3)C23CCCN(Cc2ccsc2)C3)c1 (centres undefined)	Pf Dd2 growth 11µM
CC(=O)N1CCC(c2nnc3n2CCNC3)CC1	none
O=C(c1cccnc1)N1CCC(N2CC3CC(C2)[C@H]2CCCC(=O)N2C3)CC1 (some centres undefined)	none
Cc1ccsc1-c1[nH]nc2ncc(-c3cccc(CO)c3)nc12	none
CCNC(=O)CC1CCN(S(C)(=O)=O)C1 (centres undefined)	none
O=C(c1cnc(Nc2ccccc2)nc1)N1CC[C@H](CO)[C@@H](O)C1	none
Cn1cnc(S(=O)(=O)N2CCCN(C3CCOCC3)CCNC(=O)CC2c2ccccc2)c1 (centres undefined)	none
COc1ccc(C(=O)NC2CCCN(c3cc(-c4ccc(F)cc4)[nH]n3)C2)cc1 (centres undefined)	none
O=C(N1CCOCC1)N1CCOC[C@H]1c1ncc(-c2ccc(OC(F)(F)F)cc2)[nH]1	none
CC(C)(C)c1coc([C@@H]2COCCN2Cc2ccccc2F)n1	none
COc1ccc(CN2C[C@@H](F)[C@@H](OCc3nc4ccc(F)cc4[nH]3)C2)cn1	none
c1cc(N2CCOCC2)ncc1-c1noc([C@@H]2CCCN2)n1	none
CCOCCCNC(=O)c1c(OCC)cc(=O)n2c1CCCCC2	none
COc1ccc(C(=O)NCC2c3cc(OC)c(OC)cc3CCN2C(=O)Nc2ccccc2F)cc1 (centres undefined)	none
CCS(=O)(=O)N1CCCCCCNC(=O)[C@@H]2C[C@@H](C(=O)N3CCN(c4ccccn4)CC3)C[C@@H]21	none
O=C(c1cc(-c2ccccc2)n[nH]1)N1CCCC(Cc2noc(-c3cccnc3)n2)C1 (centres undefined)	none
COc1cc(CNc2ccc3[nH]c(=O)[nH]c3c2)cc(Br)c1OCc1ccc(F)cc1	Pf Dd2 growth 13µM
COc1cc(CN2C[C@@H](CO)[C@H](NC(=O)c3ccccc3)C2)ccc1F	Pf Dd2 growth 5.62µM
CC(C)(C)OC(=O)N1CCC(c2c(C(=O)N3CCN(c4ccccn4)CC3)cnn2-c2ccc(F)cc2)CC1	none
O=C(NCc1ccc(F)cc1)Nc1cccc(-c2ccc(N3CCOCC3)nn2)c1	none
CC(=O)c1cccc(-n2c(=O)c3c4c(sc3n(Cc3cccc(C)c3)c2=O)CN(C(C)=O)CC4)c1	none
COC(=O)C1=C(C)N=C2SC=C(CC(=O)Nc3ccc(F)cc3)N2C1c1ccc(OC)cc1OC (centres undefined)	none
Cc1ccc(C(=O)N2CCCCCNC(=O)[C@@H]3CCCC[C@@H]32)s1	none
Cc1ccc(-c2cc(N3CCCN(C(=O)Cc4ccccc4Cl)CC3)n[nH]2)cc1C	none
CCOC(=O)N1CCc2c(sc3c2c(=O)n(-c2ccc(Cl)cc2)c(=O)n3CC(C)C)C1	none
CNC(=O)CCn1ncc2cc(OC3CCc4cccc(-c5ccnc(OC)c5)c43)ccc21 (centres undefined)	none
CCCN1CCC(N2C[C@@H](CO)[C@H](c3nc(COC)no3)C2)CC1	none
COc1cccc(C(=O)N2CCC(N3C[C@H](O)C[C@H]3C(=O)N3CCN(C(C)C)CC3)CC2)c1	none
CCc1ccc(C(=O)N2C[C@@H](COC)[C@H](c3nc(COC)no3)C2)cc1	none
CCS[C@H]1CCN2C(=O)c3cc(-c4ccccc4)ccc3NC(=O)[C@H]12	Pf Dd2 growth 11µM
CN(Cc1ccc2nonc2c1)C(=O)C1CCN(C(=O)C2CCCC2)CC1	none
CCO[C@H]1CN(C(=O)Cc2nc(C)sc2C)C[C@@H]1O	none
Cc1nc(N2CCC(C(=O)NCc3ccc4c(c3)OCO4)CC2)cc(C(F)(F)F)n1	none
COc1ccc(-c2cc(C[C@H]3CNCC[C@H]3CC(=O)NCc3cccnc3)no2)cc1	none
CCn1c2c(c(=O)n1Cc1ccccc1)CCN(C(=O)C1CCC(OC)CC1)C2 (centres undefined)	none
Cc1ccccc1Nc1cnc2ccc(-c3cccc(CO)c3)nn12	Pf Dd2 growth 2.51µM
CC(=O)N1CCCC(c2nc(CCOCC3CC3)no2)C1 (centres undefined)	none
COC(=O)c1cccc(NC(=S)N[C@@H]2C=C[C@@H](c3c(C)nn(-c4ccc(F)cc4)c3C)C2)c1	none
Cc1ccc(S(=O)(=O)c2cn(C)c3cc(N4CCCC4)c(F)cc3c2=O)c(C)c1	Pf Dd2 growth 10µM
COC[C@H]1C[C@@H](NC(=O)c2ccc(OC)cc2)[C@H](O)[C@@H]1O	none
Cc1ccc(NC(=O)Cn2c(=O)c(-c3noc(C)n3)c3n(c2=O)CCCCC3)c(Cl)c1	none
CCNC(=O)N[C@@H]1C=C[C@@H](c2c(C)nn(-c3ccc(OC)cc3)c2C)C1	Pf Dd2 growth 10µM
Cc1ccc(-c2ncc(C(=O)NCC3CCCCC3)c(-c3ccncc3)n2)cc1	none
O=C(NC1CCS(=O)(=O)C1)C1CCN(c2cnn(Cc3ccccc3)c(=O)c2)C1 (centres undefined)	none
O=C(NCc1cccnc1)c1nc(-c2ccccc2)c2ccccn12	Pf Dd2 growth 10µM
c1cc(-c2nc(CC3CCNC3)no2)ccn1 (centres undefined)	none
COC(=O)c1ccc2nc(CO[C@H]3CN(Cc4ccc5ccccc5n4)C[C@H]3F)[nH]c2c1	Pf Dd2 growth 8.91µM
Cn1c(CO[C@H]2CN(C(=O)c3cccnc3)C[C@H]2F)nc2ccccc21	none
CC(C)C(=O)N1CCCN(S(C)(=O)=O)c2ccccc21	none
CC(C)c1ccc(NC2=N[C@H]3[C@@H](O)[C@H](O)C[C@H](C(=O)NC4CCCC4)[C@H]3S2)cc1	none
COc1cccc(N2CCN(C(=O)Cn3c(-c4cccs4)cc4ccccc43)CC2)c1	none
Cc1[nH]ncc1CNC(=O)c1ccc(CC2CCN(S(C)(=O)=O)CC2)cc1	none
COc1ccccc1CC(=O)N1CCCc2ncc(C(=O)N3CCCC[C@@H]3c3ccccc3)cc21	Pf Dd2 growth 11µM
COC(=O)N1CCC2(CC1)C(=O)NN=C2C1CC1	none
O=C(Cn1ncc2c3ccccc3n(Cc3ccccc3F)c2c1=O)NC1CCCCCC1	none
Cc1oc2c(c1C(=O)N1CCOCC1)CN(Cc1cccnc1)CC2	none
Cc1ccc(OCC(=O)c2ccc3c(c2)N(CCCC(=O)NCC2CC2)C(=O)CO3)cc1C	none
CC1CCN(c2nc3ccc(C(=O)NCc4ccccc4)cc3s2)CC1	none
CCc1noc([C@@H]2CC(F)(F)CN2C(=O)c2occc2C)n1	none
Cc1c(-c2ccccc2)c(=O)oc2c(CN3CCN(C)CC3)c(O)ccc12	Pf Dd2 growth 4µM
CN1C(=O)C2(CCN(C(=O)CCN3CCCCCC3=O)CC2)c2ccccc21	none
COCCc1noc(CC2CCOC3(CCN(C(=O)NC(C)(C)C)CC3)C2)n1 (centres undefined)	none
COc1ccc(NC(=O)CSc2nc3c([nH]c4ccccc43)c(=O)n2-c2ccccc2)c(OC)c1	Pf Dd2 growth 5µM
Cc1noc([C@H]2CCN(C(=O)Cc3c[nH]c4ccccc34)C[C@H]2NC(=O)C2CC2)n1	none
O=C(CCc1ccccc1)NCCC1CCN(C(=O)Nc2ccc(F)cc2F)CC1	none
Cc1nccn1-c1ccc(CNC(=O)C(c2ccccc2F)N(C)C)cc1 (centres undefined)	none
Cc1ccc(C2=Nc3ccccc3N(CC(=O)NCc3ccccc3Cl)C(=O)C2)cc1C	Pf Dd2 growth 11µM
Cc1cccc(-c2noc(-c3nc(C)no3)n2)c1	none
O=C1c2cnc(-c3ccccc3)nc2OCCN1Cc1ccccc1	none

Screening results from PubChem BioAssay.
